Measured values as given in PubChem BioAssay (NCI).
About 83,000 compounds went through this panel and 20% of them were active in at least one assay; those are over-represented in the sample as a whole.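 How to read the values: 0–100, growth inhibition (40 = 60% inhibited); 0, no net growth; -100 to 0, cell death (-40 = 40% of starting cells died; -100 = all dead).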 Unmarked numbers belong to inactive results. Active and inactive are the calls of the source.

These molecules were tested on LOX IMVI melanoma (assay: NCI-60 one-dose screen, 48 h (100 = growth as untreated, 0 = no growth, -100 = all killed)). Details: 10 µM.
Description: Growth inhibition of the LOX IMVI human tumor cell line is measured as a screen for anti-cancer activity. Cells are grown in 96 well plates and exposed to the test compound for 48 hours. Compounds are tested at a single concentration, which is 10^-5 M for most compounds. The reported endpoint is percent growth (GI% or GIPRCNT), where numbers from 0 - 100% represent growth inhibition, and numbers from -100% - 0 represent cell death. For example, a value of 40 represents 60% growth inhibition. A value of 0 means no net growth occurred over the course of the experiment. A value of -40 indicates 40% of cells at the beginning of the experiment died by the end of the experiment. A value of -100 means all cells are dead at the end of the experiment.
NCI-60 Human Tumor Cell Lines Screen was performed using the standard one-dose NCI protocol, which is described in more detail at https://dtp.cancer.gov/discovery_development/nci-60/default.htm.
Compounds with GIPRCNT values below 10 were considered active. Activity score was based on GIPRCNT using the following formula: […]
Score is 0 for GIPRCNT values of 100 or above, 50 for GIPRCNT values of 0, and 100 for GIPRCNT values of -100.

Compound	growth
O=C(CSc1nnc(-c2ccc3nc(-c4ccccc4)[nH]c3c2)o1)Nc1ccc(Cl)cc1	-2.86% (active)
COc1cc2c3c(n(CCCN4CCOCC4)c(=O)c2cc1OC)-c1nc2c(cc1C3=O)OCO2	-76.6% (active)
CC1(c2ccccc2)NC(=O)N(CC(=O)Nc2ccc(C(=O)/C=C/c3ccccc3)cc2)C1=O (stereo not given)	-72% (active)
Cc1ccc2nc(-c3ccc(-c4nnc(SCC(=O)Nc5ccc(Cl)cc5)o4)cc3)[nH]c2c1	-45.6% (active)
COc1ccc(OC)c(/C=N/NC(=O)c2ccc3nc(-c4ccc(Cl)cc4)[nH]c3c2)c1	65.4%
CC(=C(c1ccc(OCCN2CCCCC2)cc1)c1ccc(OCCN2CCCCC2)cc1)c1ccccc1	-96.6% (active)
CC(C)CCSc1nc(NC2CC2)c(C#N)c(-c2ccc(C(C)C)cc2)n1	100%
NS(=O)(=O)c1ccc(NC(=O)CSc2ccc(-c3ccccc3)nn2)c(Br)c1	42.6%
CO[C@H]1CSS[C@@H]1Cn1nc(-c2ccc(Oc3ccccc3)cc2)c2c(N)ncnc21	36.8%
O=C(Cn1nc(-c2ccccc2)ccc1=O)NNC(=S)NC1CCCCC1	99%
O=C1Nc2ccc(Cl)cc2/C1=C/c1cccc(OCc2ccccn2)c1	-89.9% (active)
O=C(Cc1ccc2c(c1)CN(C1CCC(=O)NC1=O)C2=O)NCCc1ccccc1 (stereo not given)	81.2%
COc1cccc(/C=N/NC(=O)c2ccc3nc(-c4ccc(Cl)cc4)[nH]c3c2)c1O	-97.2% (active)
O=C1Nc2ccc(F)cc2/C1=C/c1cccc(OCc2ccccc2)c1	-79.5% (active)
COc1ccc(C(=O)Nc2ccc(-c3ccc4c(c3)NC(=O)/C4=C\c3ccc[nH]3)cc2)cc1	5.2% (active)
Brc1ccc(/C=C/c2n(Cc3ccc4ccccc4c3)c3ccccc3[n+]2Cc2ccc3ccccc3c2)cc1	-100% (active)
CC(=O)OC[C@@]1(C)C2CC[C@]3(C)C(CC=C4C5CC(C)(C)CC[C@]5(C(=O)Nc5ccccc5)CC[C@]43C)[C@@]2(C)C[C@@H](OC(C)=O)[C@@H]1OC(C)=O (stereo not given in full)	3.23% (active)
Cc1noc2c(Cc3ccc([N+](=O)[O-])cc3)nn(CC(=O)N/N=C/c3ccc(Br)cc3)c(=O)c12	52.2%
Nc1nc(Nc2ccc(Cl)cc2)n(Cc2cccc(Br)c2)n1	-84.6% (active)
COc1ccccc1[C@H]1C(C(=O)c2ccc(Cl)cc2)C2(N[C@@H]1c1ccccc1)C(=O)Nc1ccc(Cl)cc12 (stereo not given in full)	-74.6% (active)

Compound	growth
CN1CCN(c2ccc(Nc3nc(N4CCN(S(=O)(=O)c5ccc(Cl)cc5)CC4)c4sccc4n3)cc2)CC1	-90.1% (active)
CCOC(=O)C1=C(N)N(c2ccccc2)C2=C(C(=O)CC(C)(C)C2)C1c1ccc(Cl)cc1 (stereo not given)	41.5%
O=C(Nc1cccc([N+](=O)[O-])c1)Nc1cccc([N+](=O)[O-])c1	87.7%
CC(=O)Nc1ccc(-n2cnc3cc(-c4ccc(O)cc4)ccc32)cc1C	53.3%
CC1(C)CC[C@]2(C(=O)NCCCNCCCCNCCCN)CC[C@]3(C)C(=CC[C@@H]4[C@@]5(C)Cc6c([nH]c7ccccc67)C(C)(C)[C@@H]5CC[C@]43C)[C@H]2C1	92.6%
Cc1cccc(-c2nc(Nc3ccccc3C(=O)O)c3ccccc3n2)c1	36.4%
COc1ccc2[nH]c(=O)c(CSc3nccc(-c4ccc(Cl)cc4)n3)cc2c1	27.9%
COc1ccc(NC(=O)CSc2nnc(-c3ccc4nc(-c5ccc(Cl)cc5)[nH]c4c3)o2)cc1	16.6%
COc1ccc(-c2cc(C(=O)N=Nc3c(O)[nH]c4ccc(Br)cc34)c3ccccc3n2)cc1	-51.5% (active)
CN1CCc2c(sc3ncnc(N/N=C/c4cn(-c5ccccc5)nc4-c4ccc(Cl)cc4)c23)C1	-65.7% (active)
CC1=C(C(=O)OC(C)C)C(c2ccc(O)cc2)NC(=S)N1 (stereo not given)	94.4%
COc1ccc(-c2c(N)c(=O)n(C)c3ccccc23)cc1	45.9%
Cc1ccc(-c2ccc(SCC(=O)Nc3ccc(S(N)(=O)=O)cc3Br)nn2)cc1	-66.4% (active)
O=C(Nc1ccc(I)cc1F)c1cc(-c2ccc(F)cc2F)ccc1O	6.5% (active)
CCOc1ccc(/C=N/NC(=O)Cn2nc(Cc3ccccc3)c3onc(C)c3c2=O)cc1	14.2%
O=C(c1ccc(-n2c(=O)[nH]c3ccccc3c2=O)cc1)N1CCOCC1	104%
O=C(CSc1nnc(-c2c[nH]c3ccccc23)n1-c1ccccc1)c1ccc(Br)cc1	41.8%
COc1ccccc1NCc1ccc(CO)n1-c1ccc(C)cc1	86.5%
CCCCSc1nc(Nc2ccc(/C(C)=N/NC(N)=S)cc2)c(C#N)c(-c2ccc(OC)cc2)n1	-10.1% (active)
CN1CCc2c(sc3ncnc(N/N=C/c4cn(-c5ccccc5)nc4-c4ccc(Br)cc4)c23)C1	28.4%
